Consider four compounds from PubChem BioAssay (EPA / NIEHS).

Read-out in test [1]: Transforming growth factor beta 1 (TGFb1), TGFB1 (gene 7040)
The experiment in a line: BSK_KF3CT_TGFb1: BioMAP Diversity Plus: KF3CT Assay for Transforming growth factor beta 1 (TGFb1) Biomarker Activity (AID 2283072). The settings on record: primary human keratinocytes with fibroblasts; actives raise or lower the signal. A digest of the protocol: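 Human keratinocyte plus foreskin fibroblast primary co-culture, dosed with chemical for 24 h. TGF-b1 quantified by ELISA. Activity fitted bidirectionally against DMSO negative control as baseline.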

Read-out in test [2]: C-C motif chemokine 2 (Homo sapiens) (UniProt P13500)
The experiment in a line: BSK_KF3CT_MCP1: BioMAP Diversity Plus: KF3CT Assay for Monocyte Chemoattractant Protein 1 (MCP1/CCL2) Biomarker Activity (AID 2283073). The settings on record: primary human keratinocytes with fibroblasts; actives raise or lower the signal. A digest of the protocol:
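Biomarker MCP-1 is measured by ELISA in primary human keratinocytes co-cultured with foreskin fibroblasts, 24 h after chemical treatment; DMSO serves as the negative control and activity baseline.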

Read-out in test [3]: Matrix Metallopeptidase 9 (MMP9), MMP9 (gene 4318)
Kind of test: BSK_KF3CT_MMP9: BioMAP Diversity Plus: KF3CT Assay for Matrix Metallopeptidase 9 (MMP9) Biomarker Activity (AID 2283074).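 On AC50: MMP9 protein level quantified by ELISA in the co-culture.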 The settings on record: primary human keratinocytes with fibroblasts; actives raise or lower the signal. A digest of the protocol: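 Human keratinocyte and foreskin fibroblast co-culture exposed to chemicals for 24 h; MMP9 biomarker measured by ELISA, bidirectional fitting relative to DMSO; cytotoxicity tracked by SRB total protein staining in parallel cultures.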

Read-out in test [4]: urokinase plasminogen activator (uPA), PLAU (gene 5328)
Kind of test: BSK_KF3CT_uPA: BioMAP Diversity Plus: KF3CT Assay for urokinase plasminogen activator (uPA) Biomarker Activity (AID 2283075). The settings on record: primary human keratinocytes with fibroblasts; actives raise or lower the signal. Put shortly:
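Primary human keratinocyte/foreskin fibroblast co-culture exposed to chemical; uPA measured by ELISA at 24 h. Bidirectional fit versus DMSO, with parallel SRB total-protein staining for cytotoxicity.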

Read-out in test [5]: CD40, CD40 (gene 958)
Kind of test: BSK_LPS_CD40: BioMAP Diversity Plus: LPS Assay for CD40 Biomarker Activity (AID 2283076). The settings on record: primary human HUVEC with PBMC; actives raise or lower the signal. Put shortly: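 Using a multiplexed primary human co-culture (umbilical vein endothelium plus PBMC), CD40 was read by ELISA 24 h after dosing, with cytotoxicity tracked by sulforhodamine B staining of parallel cultures and activity fitted bidirectionally versus DMSO.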

Read-out in test [6]: E-selectin (Homo sapiens) (UniProt P16581)
Kind of test: BSK_LPS_Eselectin: BioMAP Diversity Plus: LPS Assay for Eselectin Biomarker Activity (AID 2283077). The settings on record: primary human HUVEC with PBMC; actives raise or lower the signal. A digest of the protocol:
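Dose chemical onto LPS-driven HUVEC/PBMC co-culture; after 24 h, run ELISA for E-selectin; fit up- and down-going responses relative to DMSO control.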

Read-out in test [7]: Interleukin-8 (IL8), CXCL8 (gene 3576)
Kind of test: BSK_LPS_IL8: BioMAP Diversity Plus: LPS Assay for Interleukin-8 (IL8) Biomarker Activity (AID 2283078). The settings on record: primary human HUVEC with PBMC; actives raise or lower the signal. A digest of the protocol:
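In this LPS system, chemical-treated human umbilical vein endothelium/PBMC co-cultures were harvested at 24 h for IL-8 ELISA.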

Test [8] is described as follows: BSK_LPS_SRB: Viability Assessment in the BioMAP Diversity Plus: LPS Assay (AID 2283079).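 Further: total protein by sulforhodamine B absorbance as a cytotoxicity measure; measured one day after compound addition; fitted in both directions against DMSO so loss or gain of signal counts.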 The settings on record: primary human HUVEC with PBMC. Put shortly:
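Cytotoxicity endpoint in human endothelial–PBMC co-culture: 24 h exposure, then SRB (0.1%) staining, 560 nm read.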

Read-out in test [9]: Interleukin-1 alpha (IL1a), IL1A (gene 3552)
Kind of test: BSK_LPS_IL1a: BioMAP Diversity Plus: LPS Assay for Interleukin-1 alpha (IL1a) Biomarker Activity (AID 2283080). The settings on record: primary human HUVEC with PBMC; actives raise or lower the signal. A digest of the protocol: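 Primary human HUVEC and PBMC co-culture stimulated with LPS is dosed and harvested at 24 h. Both increases and decreases in ELISA-measured IL-1a are scored relative to DMSO.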

Read-out in test [10]: Monocyte Chemoattractant Protein-1 (MCP1), CCL2 (gene 6347)
Kind of test: BSK_LPS_MCP1: BioMAP Diversity Plus: LPS Assay for Monocyte Chemoattractant Protein-1 (MCP1) Biomarker Activity (AID 2283081). The settings on record: primary human HUVEC with PBMC; actives raise or lower the signal. Put shortly: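 Values derive from bidirectional fitting against DMSO of ELISA-measured MCP-1 in a human primary endothelial and mononuclear cell co-culture, 24 h after chemical addition under LPS activation.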

A short description of test [11]: BSK_LPS_PGE2: BioMAP Diversity Plus: LPS Assay for Prostaglandin E2 (PGE2) Biomarker Activity (AID 2283082).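 On AC50: secreted prostaglandin E2 measured by ELISA in LPS-stimulated co-culture.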 The settings on record: primary human HUVEC with PBMC; actives raise or lower the signal. Put shortly:
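HUVEC plus PBMC co-culture stimulated with LPS; secreted PGE2 quantified by ELISA 24 h after chemical dosing. Activity fitted bidirectionally against DMSO as negative control and baseline; parallel SRB total-protein staining served as cytotoxicity check.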

Read-out in test [12]: Tissue Factor, F3 (gene 2152)
The experiment in a line: BSK_LPS_TissueFactor: BioMAP Diversity Plus: LPS Assay for Tissue Factor Biomarker Activity (AID 2283084). The settings on record: primary human HUVEC with PBMC; actives raise or lower the signal. A digest of the protocol: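 Read-out: CD142 ELISA, 24 h. System: LPS-driven human endothelial/PBMC co-culture. Analysis: up- or down-signal fitted against DMSO.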

Read-out in test [13]: Tumor necrosis factor (Homo sapiens) (UniProt P01375)
Kind of test: BSK_LPS_TNFa: BioMAP Diversity Plus: LPS Assay for Tumour Necrosis Factor alpha (TNFa) Biomarker Activity (AID 2283085). The settings on record: primary human HUVEC with PBMC; actives raise or lower the signal. A digest of the protocol:
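Human umbilical vein endothelial cells co-cultured with PBMC were exposed to test chemical and TNFa measured by ELISA 24 h after dosing. Bidirectional curve fitting was done relative to DMSO as negative control and baseline.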

Read-out in test [14]: Vascular cell adhesion molecule 1 (VCAM1), VCAM1 (gene 7412)
The experiment in a line: BSK_LPS_VCAM1: BioMAP Diversity Plus: LPS Assay for Vascular cell adhesion molecule 1 (VCAM1) Biomarker Activity (AID 2283086). The settings on record: primary human HUVEC with PBMC; actives raise or lower the signal. A digest of the protocol: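 Human umbilical vein endothelial cells co-cultured with peripheral blood mononuclear cells under LPS stimulation were exposed to test chemical for 24 h. VCAM-1 levels were then measured by ELISA, with bidirectional curve fitting relative to DMSO as negative control and baseline.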

Read-out in another test: CD38, CD38 (gene 952)
Kind of test: BSK_SAg_CD38: BioMAP Diversity Plus: SAg Assay for CD38 Biomarker Activity (AID 2283087). The settings on record: primary human HUVEC with PBMC; actives raise or lower the signal. A digest of the protocol:
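Fluorescence ELISA of cell-surface CD38 served as the read-out, with either increase or decrease fitted against DMSO controls. Cells were a human umbilical vein endothelium plus PBMC co-culture under SEB/TSST-1 stimulation, measured 24 h after dosing.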

Read-out in test [15]: CD40, CD40 (gene 958)
Kind of test: BSK_SAg_CD40: BioMAP Diversity Plus: SAg Assay for CD40 Biomarker Activity (AID 2283088). The settings on record: primary human HUVEC with PBMC; actives raise or lower the signal. Put shortly: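 Endpoint derived by fitting increases or decreases versus DMSO controls. CD40 is detected by fluorescence ELISA in a human vascular co-culture of endothelium and PBMC at 24 h.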

Read-out in a further test: CD69, CD69 (gene 969)
Kind of test: BSK_SAg_CD69: BioMAP Diversity Plus: SAg Assay for CD69 Biomarker Activity (AID 2283089). The settings on record: primary human HUVEC with PBMC; actives raise or lower the signal. A digest of the protocol:
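Endothelial/PBMC co-culture; chemical added; 24 h incubation; CD69 ELISA with fluorescence detection; bidirectional fit vs DMSO.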

Read-out in test [16]: Monocyte Chemoattractant Protein-1 (MCP1), CCL2 (gene 6347)
Kind of test: BSK_SAg_MCP1: BioMAP Diversity Plus: SAg Assay for Monocyte Chemoattractant Protein-1 (MCP1) Biomarker Activity (AID 2283090). The settings on record: primary human HUVEC with PBMC; actives raise or lower the signal. Put shortly:
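MCP-1 levels in the endothelial–PBMC SAg co-culture were quantified by ELISA at 24 h post-dosing; both increases and decreases versus DMSO scored. Cytotoxicity monitored by SRB total protein in parallel cultures.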

Read-out in test [17]: E-selectin (Homo sapiens) (UniProt P16581)
The experiment in a line: BSK_SAg_Eselectin: BioMAP Diversity Plus: SAg Assay for Eselectin Biomarker Activity (AID 2283091). The settings on record: primary human HUVEC with PBMC; actives raise or lower the signal. Put shortly:
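Endpoint values derive from bidirectional fitting relative to DMSO, using ELISA-measured E-selectin in a human vascular co-culture (umbilical vein endothelium plus PBMC) sampled 24 h after dosing.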

Read-out in test [18]: Macrophage colony-stimulating factor (MCSF), CSF1 (gene 1435)
Kind of test: BSK_LPS_MCSF: BioMAP Diversity Plus: LPS Assay for Macrophage colony-stimulating factor (MCSF) Biomarker Activity (AID 2283083). The settings on record: primary human HUVEC with PBMC; actives raise or lower the signal. A digest of the protocol:
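Bidirectional fit versus DMSO of ELISA-measured M-CSF in co-cultured human umbilical vein endothelial cells and PBMC, sampled 24 h after dosing.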

Molecules are shown by their SMILES. Calls of active or inactive are those of the source. How the source made its calls: active means hit-call score of the fitted dose curve at least 0.9, where 1 is the maximum; inactive means score below 0.9.

E-selectin (Homo sapiens), sequence (P16581 whole entry, looked up): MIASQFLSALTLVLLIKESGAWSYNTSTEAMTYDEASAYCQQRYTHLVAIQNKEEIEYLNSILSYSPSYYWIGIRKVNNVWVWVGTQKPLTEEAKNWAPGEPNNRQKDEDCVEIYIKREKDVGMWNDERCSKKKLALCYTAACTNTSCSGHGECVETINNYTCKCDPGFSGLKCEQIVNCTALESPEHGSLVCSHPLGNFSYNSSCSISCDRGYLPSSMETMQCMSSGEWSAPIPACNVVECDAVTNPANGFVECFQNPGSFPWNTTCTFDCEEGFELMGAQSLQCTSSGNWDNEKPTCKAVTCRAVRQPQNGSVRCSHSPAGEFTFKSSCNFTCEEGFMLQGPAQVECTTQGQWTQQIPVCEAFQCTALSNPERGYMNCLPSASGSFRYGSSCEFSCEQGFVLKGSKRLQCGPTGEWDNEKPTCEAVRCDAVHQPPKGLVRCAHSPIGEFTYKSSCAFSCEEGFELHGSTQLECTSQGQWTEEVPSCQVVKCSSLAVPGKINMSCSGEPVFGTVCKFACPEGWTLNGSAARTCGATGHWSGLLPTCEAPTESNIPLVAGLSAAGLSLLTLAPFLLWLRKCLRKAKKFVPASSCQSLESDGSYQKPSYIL
Tumor necrosis factor (Homo sapiens), sequence (P01375 whole entry, looked up): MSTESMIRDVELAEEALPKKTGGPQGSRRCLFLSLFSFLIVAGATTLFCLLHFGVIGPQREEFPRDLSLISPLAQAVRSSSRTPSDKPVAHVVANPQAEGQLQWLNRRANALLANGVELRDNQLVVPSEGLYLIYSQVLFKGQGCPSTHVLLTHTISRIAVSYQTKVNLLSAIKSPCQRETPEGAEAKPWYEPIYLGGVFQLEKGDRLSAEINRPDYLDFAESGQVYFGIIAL

As for `Oc1ccc2ccccc2c1N=Nc1ccccc1`, the AC50 – broadly, the concentration at which the activity in the assay is half-maximal – in test [1] is 6.33 µM (active); in test [3] it was 3.97 µM (active); in test [11] it was 2.4 µM (active); in test [13] it was 1.98 µM (active); in [17], 4.27 µM (active). For the same compound, the outcome was “inactive” in test [2]; “inactive” in test [4]; “inactive” in the test with CD40, CD40 (gene 958) [5]; “inactive” in test [6]; “inactive” in test [7]; “inactive” in [8]. The outcome in test [9] was “inactive”; in test [10], “inactive”; in [12] it was “inactive”; in test [14], “inactive”; in the test with CD38, CD38 (gene 952), “inactive”; in the test with CD40, CD40 (gene 958) [15], “inactive”. Also, the outcome in the test with CD69, CD69 (gene 969) was “inactive”; in test [16], “inactive”.
For `Nc1ccc(S(=O)(=O)c2ccc(N)cc2)cc1`, the outcome was “inactive” in test [1]; “inactive” in test [2]; “inactive” in [3]; “inactive” in [4]; “inactive” with CD40, CD40 (gene 958) [5]; “inactive” in [6]. For the same compound, the outcome in [7], in test [8], in test [9], in [10], in test [11] and in [18] was inactive. Besides, the outcome is “inactive” in test [12]; “inactive” in test [14]; “inactive” in the test with CD38, CD38 (gene 952); “inactive” in the test with CD40, CD40 (gene 958) [15]; “inactive” with CD69, CD69 (gene 969); “inactive” in test [16]. Moreover, the result in test [17] was inactive.
With `NC(=O)Cn1c(=O)cc(CCN2CCN(c3nccc4sccc34)CC2)c2ccc(F)cc21`, the outcome in test [1] is “inactive”; in test [2] it was “inactive”; in test [3], “inactive”; in test [4], “inactive”; in the test with CD40, CD40 (gene 958) [5] it was “inactive”; in test [6] it was “inactive”. Also, the outcome in [7], in test [8], in test [9], in test [10], in test [11] and in test [18] was inactive. Besides, the outcome in test [12] is “inactive”; in [14], “inactive”; in the test with CD38, CD38 (gene 952) it was “inactive”; with CD40, CD40 (gene 958) [15], “inactive”; with CD69, CD69 (gene 969), “inactive”; in [16], “inactive”. The outcome in test [17] was inactive.
On to `Cc1cccc(Nc2cc(Cl)nc(SCC(=O)O)n2)c1C`, for which the outcome is “inactive” in test [1]; “inactive” in [2]; “inactive” in [3]; “inactive” in test [4]; “inactive” in the test with CD40, CD40 (gene 958) [5]; “inactive” in [6]. For the same compound, the outcome in test [7], in test [8], in test [9], in test [11], in test [18] and in test [12] was inactive. Besides, the outcome in test [13] was “inactive”; in [14], “inactive”; with CD38, CD38 (gene 952) it was “inactive”; with CD40, CD40 (gene 958) [15], “inactive”; in the test with CD69, CD69 (gene 969) it was “inactive”; in test [16], “inactive”. Moreover, in [17], the outcome was inactive.
